Mdm2 MdmX PPI – human Mdm2/MdmX binding inhibition; O15151+Q00987; SaOS-2 split-luciferase Mdm2/MdmX complementation, luminescence; inhibition, % at 8 µM; 330,000 compounds, 3% hits; AID 485346;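 active means inhibition of at least 50% at 8 µM in the primary screen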
Beta cell apopt – beta cell apoptosis inhibition; INS-1E cytokine-induced death, ATP luminescence, 48 h; percent of positive-control rescue, neutral wells zero; protection from apoptosis, % (concentration not given with the values); 300,000 compounds, 0.8% hits; AID 435005;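 active means Every replicate reaches about 75%, or at least half do and their mean reaches it too, limit read from the data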;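 further: 0% = cytokine-treated negative control wells and 100% = positive control rescue; higher means more ATP so stronger rescue from cytokine killing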
Jurkat NFkB inh – lowers PMA/ionomycin-induced NF-kB signal in Jurkat cells. PMA/ionomycin-induced NF-kB luciferase reporter, luminescence. inhibition, % at 4 µM. 330,000 compounds, 0.53% hits. AID 435003; in the data active means inhibition above about 50%
Gli-Sufu antag – blocks Gli-Sufu signaling in a luciferase reporter. AID 588413. 340,000 compounds, 0.74% hits. inhibition, % at 5 µM. Sufu-KO-LIGHT fibroblasts, Gli luciferase reporter luminescence;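 active means inhibition above about 55%, limit read from the data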;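 further: 0% = DMSO-treated cells and 100% = wells with medium but no cells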
697 NFkB inh – inhibitors of the PMA/ionomycin-induced NF-kB reporter in 697 B cells; 697 B-cell NF-kB luciferase reporter, 16 h; inhibition, % at 4 µM; 330,000 compounds, 0.33% hits; AID 435022; in the data active means inhibition above about 35%
Mdm2 MdmX conf – confirmation of human Mdm2/MdmX interaction inhibitors | Mdm2-MdmX binding, luminescent assay | shares compounds with Mdm2 MdmX PPI | 10,000 compounds, 55% hits | AID 489028 | inhibition, % at 8 µM; in the data active means inhibition above about 40%
FLuc counter – inhibits full-length luciferase, flagging false Mdm2/MdmX hits | inhibition, % at 8 µM | shares compounds with Mdm2 MdmX PPI | SaOS-2 full-length luciferase counterscreen, luminescence | 6,200 compounds, 77% hits;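 active means mean inhibition at 8 µM reaching about 37%, which flags the compound as non-specific, limit read from the data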;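 further: p53-null SaOS-2 cells with luciferase driven by a doxycycline-inducible promoter; compound on cells about two nights before reading with doxycycline added after day one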
An asterisk follows results filed as active; . = not tested or not shown. Shown are actives, neighbours in structure and some others; about 4% of the full set was active somewhere.

SMILES	Mdm2 MdmX PPI	Beta cell apopt	Jurkat NFkB inh	Gli-Sufu antag	697 NFkB inh	Mdm2 MdmX conf	FLuc counter
CCn1c(=O)c2sccc2n(Cc2cc(C(=O)OC)ccc2OC)c1=O	51*	0	10	6	2	8	.
COc1cc(/C=C/C(=O)Nc2ccc3nc4n(c(=O)c3c2)CCCC4)cc(OC)c1OC	43	8	2	7	-18	.	.
COc1ccc(CC(=O)Nc2cccc(-c3nnc(-c4ccc(C)cc4)o3)c2)cc1OC	72*	42	45	2	3	75*	67*
CN1C(=O)/C(=C/c2ccc(OCc3cccc(F)c3)cc2)NC1=S	36	14	-7	-4	-12	.	.
COc1ccc(C(=O)O/N=C(\N)Cc2ccc(Cl)cc2)cc1OC	100*	10	8	8	-41	93*	42*
N/C(=N\OC(=O)c1ccc(Cl)cc1Cl)c1ccccn1	52*	110*	28	-26	-24	38	53*
CC1C(=O)c2ccccc2CC1C(=O)O (centres undefined)	.	.	.	4	.	.	.
Cn1c2ccccc2c(=O)c2c(=O)n(-c3ccccc3)c(-c3ccc(C(C)(C)C)cc3)nc21	89*	8	-7	1	-15	79*	55*
O=C(Nc1ccc(CN2CCS(=O)(=O)CC2)cc1)c1ccc(C(F)(F)F)cc1	51*	-5	38	5	-46	8	.
COc1ccccc1OCC(O)Cn1c(=N)n(Cc2ccccc2)c2ccccc21 (centres undefined)	39	32	27	37	-18	.	.
COc1ccc(C2c3ccc4ccccc4c3Oc3ncn(CCO)c(=N)c32)cc1 (centres undefined)	97*	3	29	14	1	51*	76*
Cc1ccc(NC(=O)COc2ccccc2)c(NC(=O)c2ccco2)c1	44	-2	5	9	11	.	.
COc1cc2c(cc1NC(=S)Nc1cccc3ccccc13)oc1ccccc12	-14	-4	3	-26	-12	.	.
COc1ccc(C(=O)NCC(c2ccccc2)N2CCCC2)cc1S(=O)(=O)N1CCOCC1 (centres undefined)	19	-1	-7	2	-8	.	.
COc1cccc(-c2cccc(NC(=O)C3CCN(Cc4cccc(C)n4)CC3)c2)c1	19	-4	12	-7	8	.	.
NC1=C(Cl)C(=O)c2ccccc2C1=O	.	.	.	17	.	.	.
CN1CCN(Cc2c(O)ccc3occ(C(=O)c4ccccc4)c23)CC1	-13	-6	6	11	-22	.	.
COc1cccc(C2C3=C(N=c4s/c(=C\c5ccc(O)cc5)c(=O)n42)c2ccccc2CC3)c1OC (centres undefined)	37	-7	1	17	-19	.	.
CCCOc1ccc(C(=O)CCC(=O)NNC(=O)Cn2nc(C)cc2C)cc1	2	6	4	-2	8	.	.
OCCN1CCN(CC(O)COc2ccc(C34CC5CC(CC(C5)C3)C4)cc2)CC1 (centres undefined)	95*	47	-33	12	-38	73*	22
COc1cc(C(=O)Nc2ccccc2C(=O)Nc2ccccn2)cc(OC)c1OC	63*	8	36	1	-8	52*	47*
COc1ccc(C(=O)c2ccc(Br)cc2)c2ccccc12	52*	2	11	-13	-8	53*	80*
CC(=O)Nc1ccc(Nc2cc(C)nc3c(-c4ccc(Cl)cc4)cnn23)cc1	81*	7	-106	7	-110	87*	156*
NC(=NCc1ccccc1)C(N=Nc1ccccc1)C(=O)NCc1ccccc1 (centres undefined)	.	.	.	0	.	.	.
Cc1cc(C)nc(SCC(=O)Nc2ncc(Cc3ccc(Cl)c(Cl)c3)s2)n1	52*	23	23	10	-22	13	.
SMILES	Mdm2 MdmX PPI	Beta cell apopt	Jurkat NFkB inh	Gli-Sufu antag	697 NFkB inh	Mdm2 MdmX conf	FLuc counter
CN1CCc2c(c3ccccc3n2Cc2ccccc2)C1	15	3	-4	-3	-22	.	.
Cc1ccc(-n2c(=O)[nH]c3cc(C(=O)NC4CCN(Cc5ccccc5)CC4)ccc3c2=O)cc1	87*	2	18	0	0	26	.
Oc1c(C(Nc2cccc(C(F)(F)F)c2)c2cccnc2)ccc2cccnc12 (centres undefined)	21	5	-7	23	-34	.	.
CC(C)=CCC/C(C)=C/CNC(=O)C[C@H]1C[C@H](C(=O)N2CCOCC2)[C@@]2(C)c3[nH]c4ccc(Cl)cc4c3CCN2C1=O	88*	.	.	1	17	12	.
CCOC(=O)C1CCN(C(=O)CSc2cc(=O)n(CC)c3ccccc23)CC1	31	-2	-13	13	16	.	.
O=C(O)/C=C1\NC(=O)c2ccccc21	1	.	-10	-11	3	.	.
CN1CCN(S(=O)(=O)c2ccc(SCCOc3ccc(Cl)cc3)nc2)CC1	59*	6	40	6	-21	32	.
Cc1ccc(S(=O)(=O)CCC(=O)Nc2nc(-c3ccncc3)cs2)cc1	88*	-18	-5	3	9	58*	37*
Cc1sc2nc(CSC(C)C(=O)N(C)CC(=O)Nc3ccccc3C(F)(F)F)[nH]c(=O)c2c1C (centres undefined)	51*	-6	0	5	9	27	.
O=S(=O)(c1ccsc1)N1CC=C(c2ccccc2)CC1	21	-5	1	-3	-7	.	.
Cc1cc(=O)n2nc(N3CCCC(C(=O)NCc4cccc(Br)c4)C3)sc2n1 (centres undefined)	13	0	1	7	-5	.	.
C=CCN1C(=NC(=O)COc2ccc(Cl)cc2)SC2CS(=O)(=O)CC21 (centres undefined)	-5	-2	9	-4	3	.	.
O=C1C=C(Nc2ccc(Cl)cc2Cl)CC(c2ccco2)C1 (centres undefined)	51*	-1	25	-7	-30	53*	62*
CCOc1cc(C(=S)N2CCN(C)CC2)ccc1OCC(=O)N1CCCC1	15	-1	8	-9	-9	.	.
Oc1ccc(/C=N/Nc2ccc(C(F)(F)F)cn2)c(O)c1	64*	73	-15	.	-9	36	56*
O=C(Cn1cnc2ccccc2c1=O)Nc1ccccc1N1CCOCC1	11	-6	8	-1	3	.	.
O=[N+]([O-])c1cccc2nc3ccccc3c(NCCCn3ccnc3[N+](=O)[O-])c12	.	.	.	10	.	.	.
COc1cc(OC)c(/C=C2\SC(=O)N(CC(=O)Nc3ccccc3F)C2=O)c(OC)c1	57*	1	1	6	18	34	73*
Cc1[nH]c(-c2ccc3c(c2)OCO3)nc1C(=O)O	12	23	-16	-14	-25	.	.
CCCCNc1c(-c2cccc(-c3ccc(OC)cc3)c2)nc2ccc(C)cn12	99*	92*	2	-10	-11	56*	66*
O=C1/C(=C/c2cccnc2)CC/C1=C\c1cccnc1	12	-16	-21	8	-66	.	.
